# Test results taken from PubChem BioAssay.
# Active and inactive are the calls of the source.
# Legend:
# [1] = biological target: Albumin (Bos taurus) (UniProt P02769); experiment: bovine serum albumin binders on microarray, profiling panel, artefact control for SMM control protein annotation, biochemical, small-molecule microarray, Alexa647 label, 635/667 nm fluorescence (AID 1118); details: BSA-A647 binding, fluorescence 635 nm, higher = more signal;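 also: score merges 667 nm emission intensity and signal-to-noise per printed compound spot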
# Albumin (Bos taurus), sequence (P02769 whole entry, looked up): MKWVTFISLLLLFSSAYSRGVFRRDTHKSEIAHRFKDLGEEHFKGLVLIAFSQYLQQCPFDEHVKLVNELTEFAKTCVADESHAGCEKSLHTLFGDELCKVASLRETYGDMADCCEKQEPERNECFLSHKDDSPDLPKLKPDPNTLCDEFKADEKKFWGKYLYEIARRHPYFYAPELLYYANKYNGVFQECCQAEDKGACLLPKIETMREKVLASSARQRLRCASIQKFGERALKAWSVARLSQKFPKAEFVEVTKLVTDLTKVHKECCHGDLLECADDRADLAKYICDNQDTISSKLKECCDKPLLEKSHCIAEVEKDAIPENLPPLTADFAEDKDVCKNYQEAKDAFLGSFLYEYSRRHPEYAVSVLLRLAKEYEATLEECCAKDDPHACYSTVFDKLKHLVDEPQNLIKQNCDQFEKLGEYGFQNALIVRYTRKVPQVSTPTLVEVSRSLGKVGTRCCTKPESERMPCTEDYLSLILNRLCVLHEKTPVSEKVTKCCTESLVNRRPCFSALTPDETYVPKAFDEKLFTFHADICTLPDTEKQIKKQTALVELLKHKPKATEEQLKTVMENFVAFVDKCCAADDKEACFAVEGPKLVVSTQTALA
# [2] = small-molecule microarray binders of probe aXIP, primary screen, biochemical, NeuroSMM set, 635/667 nm fluorescence (AID 1119); details: higher = more signal, called active from +8 up or from −8 down;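 also: probe is the protein aXip251-270 applied at 1 µg/mL to compound-printed slides; binding of probe to printed compounds measured as 667 nm fluorescence plus signal to noise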
# [3] = small-molecule binders of probe aNOTCH3, primary screen, biochemical, small-molecule microarray, 635/667 nm fluorescence (AID 1120); details: higher = more signal;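 also: probe is a biotin-tagged antibody raised against NOTCH3 rather than NOTCH3 protein; score merges spot fluorescence near 667 nm with spot signal to noise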
# [4] = small-molecule binders of probe aNOTCH2, primary screen, biochemical, small-molecule microarray, 635/667 nm fluorescence (AID 1121); details: higher = more signal;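 also: score merges feature fluorescence read at 667 nm with its signal to noise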
# [5] = biological target: Carbonic anhydrase 2 (Homo sapiens) (UniProt P00918); experiment: CAII small-molecule binders, profiling panel, biochemical, small-molecule microarray, Alexa647-labelled CAII (AID 1122); details: CAII-A647 binding fluorescence, higher = more signal
# [6] = COS7 lysate on small-molecule microarray, probe aHis, 635 nm (AID 1123); details: COS7 cell lysate, fluorescence, higher = more signal;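 also: z-score combines 667nm fluorescence intensity with signal-to-noise per printed compound spot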
# [7] = compound binding in COS7 lysate, probe aLAP1, primary screen, cell lysate, small-molecule microarray (AID 1124); details: probe aLAP1, fluorescence, higher = more signal;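 also: lysate comes from COS7 cells expressing LAP1 and is applied at 0.3 µg/mL; score merges spot fluorescence near 667 nm with signal-to-noise over triplicate slides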
# [8] = tested on: Sam68 (KHDRBS1); experiment: Sam68 small-molecule binders, primary screen, biochemical, small-molecule microarray, 635 nm fluorescence (AID 1125); details: small-molecule microarray binding, higher = more signal;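 also: score merges 667 nm channel intensity with signal to noise over triplicate slides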
# [9] = tested on: Chordin-like protein 2 (CHRDL2); experiment: CHRDL2 small-molecule binders, primary screen, biochemical, small-molecule microarray, 635 nm fluorescence (AID 1126); details: small-molecule microarray binding, fluorescence 635 nm; higher = more signal;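 also: printed compound slides probed with Chrdl2 protein at 4 µg/mL for 1 h at 4 C; score merges 667 nm emission intensity with signal to noise over three replicate slides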
# [10] = biological target: Concanavalin-A (Canavalia ensiformis) (UniProt P02866); experiment: ConA small-molecule binders, primary screen, artefact control for SMM control protein annotation, biochemical, small-molecule microarray, Alexa647 label, 635 nm (AID 1127); details: ConA-A647 binding fluorescence, higher = more signal;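 also: z combines 667 nm emission intensity with signal-to-noise across three replicate slides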
# Concanavalin-A (Canavalia ensiformis), sequence (P02866 whole entry, looked up): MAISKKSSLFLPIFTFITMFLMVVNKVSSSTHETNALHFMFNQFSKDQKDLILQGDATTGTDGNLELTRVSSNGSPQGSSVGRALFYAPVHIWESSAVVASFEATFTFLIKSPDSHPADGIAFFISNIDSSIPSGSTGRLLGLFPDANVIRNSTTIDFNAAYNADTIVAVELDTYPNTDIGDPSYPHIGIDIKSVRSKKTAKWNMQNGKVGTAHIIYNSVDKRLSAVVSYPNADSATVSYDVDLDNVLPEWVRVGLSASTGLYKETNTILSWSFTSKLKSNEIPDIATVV
Compound,composite z-score [1],composite Z-score [2],composite z-score [3],composite z-score [4],composite z-score [5],composite z-score [6],composite z-score [7],composite z-score [8],composite z-score [9],composite z-score [10]
O=C1c2ccccc2[C@](Cc2ccccc2I)(C(=O)NC2CC2)[C@H](c2ccc(CO)cc2)N1C1CCCCC1,0.767,0.0542 (inactive),0.174,-0.0551,0.636,2.12,1.49,1.22,0.273,1.2
COc1ccc(CCN2C(=O)[C@@]3(c4ccc([N+](=O)[O-])cc4)CC(=O)N(C4CCCCC4)[C@@H]3c3ccc(CO)cc32)cc1,-1.26,0.469 (inactive),-0.0598,-0.101,0.257,0.622,0.347,0.38,0.693,0.587
CCc1oc(CC[C@@H](CO)NC(=O)NCCn2cc(C3(O)CCCCC3)nn2)c(C(=O)OC)c1C(=O)OC,-0.272,-0.0435 (inactive),0.232,-0.0813,-0.0227,0.376,0.731,1.18,0.915,1.11
C=C(COC)/C(=C/C[C@@H](OC(C)=O)c1ccc(OCCO)cc1)c1cc(C(=O)OC)ccc1OC,0.616,-0.064 (inactive),0.0873,-0.118,0.591,0.669,-0.413,1.27,0.784,0.699
C[N+](C)(C)CCCCNC(=O)[C@H]1C[C@H]2C(=O)N[C@@H](Cc3ccccc3)C(=O)N2[C@H]1c1ccc(O)cc1,-1.16,0.474 (inactive),-0.0343,-0.167,0.358,0.396,0.0021,0.247,1.05,0.274
COc1ccc(C#Cc2ccc3c(c2)[C@]2(C(=O)N3)[C@H](c3ccccc3OCCO)N3[C@H](c4ccccc4)[C@H](c4ccccc4)OC(=O)[C@H]3[C@@H]2C(=O)O)cc1,0.702,-0.274 (inactive),0.671,0.114,0.473,2.27,0.649,1.3,-0.0011,1.15
C=CCN1C(=O)[C@]2(O[C@H](CCO)[C@@H]([Si](C)(C)c3ccc(OC)cc3)[C@@H]2C)c2cc(N3CCCCC3=O)ccc21,0.694,0.801 (inactive),0.135,-0.106,0.163,1.86,0.279,1.28,0.122,0.877
C=CCOC(=O)[C@H]1[C@@H]2C(=O)O[C@@H](c3ccccc3)[C@@H](c3ccccc3)N2[C@@H](c2ccc(OCCOC(=O)[C@H]3C[C@H]4C(=O)N[C@@H](CC(C)C)C(=O)N4[C@H]3c3ccc(O)cc3)cc2)[C@]12C(=O)Nc1ccc(I)cc12,-0.262,0.672 (inactive),0.17,-0.117,0.597,1.77,0.818,1.28,1.37,1.16
COc1ccc(NN2C(C(O)c3ccc([N+](=O)[O-])cc3)C=CC3C(=O)N(C4CCCCC4)C(=O)C32)cc1 (stereo not given),0.424,0.601 (inactive),0.178,-0.115,0.561,1.48,-0.0699,1.23,-0.261,0.505
Cc1ccc(S[C@]2(C(=O)NCC(F)(F)F)CC(=O)N(C(C)C)[C@@H]2c2ccc(CO)cc2I)cc1,-0.667,0.314 (inactive),-0.276,-0.0557,0.742,0.506,0.106,-0.749,-0.445,-0.967
COc1ccc([Si](C)(C)[C@@H]2[C@@H](CCO)O[C@]3(C(=O)N(Cc4ccc(N5C(=O)COc6ccccc65)cc4)c4ccccc43)[C@H]2C)cc1,0.671,-0.539 (inactive),0.305,-0.0924,0.59,1.55,0.844,1.33,0.106,1.07
CCC(CC)C(O)C1C=CC2C(=O)N(C)C(=O)C2N1Nc1ccccc1 (stereo not given),0.333,-0.574 (inactive),0.149,-0.05,0.652,2.5,0.515,1.07,-0.237,1.2
O=C1OCCC/C=C\[C@H]2OC34C=CCN(Cn5nnc6ccccc65)C(=O)[C@H]3N(CCO)C(=O)[C@@H]4C12 (stereo not given in full),0.926,0.605 (inactive),0.0004,-0.0073,0.987,0.207,0.136,-0.642,-1.89,0.216
C=CC[C@@]1(C(=O)N(C)C)N=C(c2ccc(OCCCO)cc2)O[C@@H]1c1ccccc1N=[N+]=[N-],0.757,0.149 (inactive),0.37,0.209,0.588,3.01,1.2,1.3,-0.344,1.18
C=C(CCCC)/C(=C/C[C@@H](OC(C)=O)c1ccccc1OCCO)c1cnc2ccccc2c1,0.263,0.523 (inactive),0.033,-0.0209,0.684,0.206,0.719,0.97,0.333,0.535
[N-]=[N+]=NCc1ccccc1[C@@H]1OC(c2ccc(OCCCO)cc2)=N[C@]1(CCS(=O)(=O)c1ccccc1)C(=O)NCc1ccccc1,0.732,0.0035 (inactive),0.946,0.257,0.694,1.89,1.77,1.3,0.518,1.11
COc1cc(OC)c(C(O)C2C=CC3C(=O)NC(=O)C3N2Nc2ccc(Cl)cc2Cl)cc1Br (stereo not given),1,2.76 (inactive),0.282,0.321,0.615,2.99,0.474,1.22,-1.09,0.468
O=C1OCCC/C=C\[C@H]2OC34C=CCN(Cn5nnc6ccccc65)C(=O)[C@H]3N(CCCCCCO)C(=O)[C@@H]4C12 (stereo not given in full),-0.265,0.236 (inactive),-0.262,-0.101,0.652,2.13,-0.368,0.839,-1.25,-0.472
O=C1C2C=CC(C(O)C3CCCCC3)N(Nc3ccc([N+](=O)[O-])cc3)C2C(=O)N1c1ccccc1 (stereo not given),0.674,-0.0746 (inactive),-0.366,-0.197,0.57,2.53,0.499,1.29,-1.2,0.909
O=C1O[C@H](c2ccccc2)[C@H](c2ccccc2)N2[C@H]1[C@@H](C(=O)O)[C@]1(C(=O)Nc3ccc(C#CC4=CCCCC4)cc31)[C@H]2c1ccccc1OCCO,0.871,0.685 (inactive),0.806,0.0062,0.602,2.06,0.834,1.31,0.401,1.19
CCOc1cc(C(O)C2C=CC3C(=O)N(c4ccccc4)C(=O)C3N2Nc2ccccc2)ccc1O (stereo not given),0.0944,-0.224 (inactive),-0.0647,-0.164,0.617,1.31,0.791,0.381,-0.988,0.403
COC(=O)C(CC#Cc1ccc2c(c1)[C@]1(C(=O)N2)[C@H](C(=O)O)[C@H]2C(=O)O[C@H](c3ccccc3)[C@H](c3ccccc3)N2[C@@H]1c1ccc(O)cc1)C(=O)OC,-0.266,-1.69 (inactive),-0.274,-0.181,0.66,1.07,0.898,0.661,-0.872,-0.417
CCCC=C(CCC)[C@@H](NC(=O)Oc1ccc(F)cc1)c1ccc(C(=O)OC)cc1,0.673,-0.594 (inactive),0.209,-0.0817,0.31,1.9,0.0052,1.19,-0.813,0.977
C=C(C)C1C(=C)CN([C@H](CO)c2ccccc2)C1=O (stereo not given in full),0.16,1.66 (inactive),-0.0967,-0.133,-0.0056,-0.583,-0.133,-0.245,0.117,-0.844
C=CCN1C(=O)[C@@]2(O[C@@H](CCO)[C@H]([Si](C)(C)c3ccc(OC)cc3)[C@H]2C)c2cc(NC(=O)c3ccc(OC)cc3)ccc21,0.317,-0.265 (inactive),-0.0006,-0.0836,0.187,0.244,0.0327,1.18,0.927,1.03
COc1ccc(C(O)C2C=CC3C(=O)NC(=O)C3N2Nc2ccccn2)cc1 (stereo not given),-0.131,0.841 (inactive),0.0256,0.0308,0.482,1.39,0.348,-0.183,1,-0.0999
COCCOC(=O)N1C(=O)[C@@]2(c3cc(C#CC4(O)CCCCCC4)ccc31)[C@H](c1ccc(O)cc1)N1[C@H](c3ccccc3)[C@H](c3ccccc3)OC(=O)[C@H]1[C@@H]2C(=O)Nc1nc2ccccc2s1,0.873,0.0656 (inactive),0.499,0.203,0.362,1.85,0.552,1.32,0.524,0.785
O=C(NCc1ccccc1)[C@@]1(CCS(=O)(=O)c2ccccc2)N=C(c2ccc(OCCCO)cc2)O[C@H]1c1ccccc1,1.01,0.198 (inactive),0.471,-0.0128,0.615,3.07,0.557,1.29,-0.481,1.16
